Tau fibril FP = qHTS for Inhibitors of Tau Fibril Formation, Fluorescence Polarization; 280,000 tested, 0.39% active; K18 P301L tau heparin fibrillization, Alexa594 FP, 6 h; Potency, µM (highest dose often 57.7 µM), for the others: at the highest dose activity, negative = inhibition, usual class: inhibitors; Microtubule-associated protein tau (Homo sapiens), P10636; AID 1468, 2008; further: potency means the concentration at half of the fitted maximal effect; nearly all actives have a fitted effect of over 55% in size
Target sequence (P10636 561-689 P618L limits assumed): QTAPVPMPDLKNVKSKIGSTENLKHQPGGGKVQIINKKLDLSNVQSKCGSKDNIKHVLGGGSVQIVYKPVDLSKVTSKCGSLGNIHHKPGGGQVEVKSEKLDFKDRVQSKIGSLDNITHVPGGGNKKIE
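Quantitative HTS format: compounds meet 15 uM recombinant K18 P301L tau and Alexa 594-tau tracer in 100 mM sodium acetate pH 7; 20 uM heparin triggers fibrillization at 37 C over 6 hr; FP gives the signal.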
Sfp PPTase inh = qHTS Assay for Inhibitors of Bacillus subtilis Sfp phosphopantetheinyl transferase (PPTase). 4'-phosphopantetheinyl transferase ffp (Bacillus subtilis), Q9F4F7. Biochemical Sfp PPTase activity, qHTS. Potency, µM, for the others: largest response in the series, negative = inhibition, hits mostly inhibitors. 310,000 tested, 3.5% active;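 further: the enzyme is Sfp with the accession as filed and its product quenches rhodamine fluorescence; potency means the concentration at half of the fitted maximal effect; 0% = enzyme reaction without inhibitor and -100% = no enzyme wells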
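With Hepes-Na pH 7.6 buffer containing 10 mM MgCl2, Sfp (15 nM) modified BHQ-2-YbbR (12.5 uM) using rhodamine-CoA (5 uM). Two reads 30 minutes apart at 525/598 nm yielded each well's rate.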
FBPA coupling cs = qHTS Assay for Inhibitors of Fructose-1,6-bisphosphate Aldolase from Giardia Lamblia: Coupling assay counterscreen | coupling enzyme system counterscreen, AmpLite Red fluorescence | activity change, negative = inhibition, % at 58.2 µM, hits read low | 290,000 tested, 0.67% active; in the data active means activity change below about -30%
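Fluorescence at 525 nm excitation and 598 nm emission measured inhibition of the coupled detection system without aldolase. Compounds (at 57.5 uM final) were preincubated 10 min at room temperature with coupling enzyme reagent before a 20 min substrate/AmpLite Red step.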
Tau fluor counter = Counterscreen qHTS for Inhibitors of Tau Fibril Formation, Fluorescence Polarization; 280,000 tested, 0.93% active; tau K18 P301L Alexa594 fluorescence, heparin fibrillization; Potency, µM (series often up to 57.7 µM), for inactives: at the top dose activity change, negative = decrease; further: potency means the concentration at half of the fitted maximal effect; nearly all actives have a fitted effect of over 55% in size
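Human tau K18 P301L (15 uM unlabeled, 0.24 uM Alexa 594-labeled) in 100 mM sodium acetate pH 7 with 20 uM heparin, 6 hr at 37 C. ThT 30 uM added, 1 hr ambient; Alexa 594 FP and total fluorescence read at 555/632 nm.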
Tau fibril ThT = qHTS for Inhibitors of Tau Fibril Formation, Thioflavin T Binding; recombinant tau K18 P301L (four-repeat tau fragment), heparin-induced fibrillization, ThT fluorescence; Potency, µM (series often up to 57.4 µM), for inactives: top-dose activity, negative = inhibition, most hits filed as inhibitors; 270,000 tested, 2.1% active; further: potency means the concentration at half of the fitted maximal effect; nearly all actives have a fitted effect of over 55% in size
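Tau K18 P301L fragment (15 uM unlabeled plus 0.24 uM Alexa 594-labeled) in 100 mM sodium acetate pH 7 with compound, fibrillization induced by 20 uM heparin for 6 hr at 37 C. Thioflavin T (30 uM) added, fluorescence read after 1 hr (ex 450, em 510 nm).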
KDM4E inh = qHTS Assay for Inhibitors of Human Jumonji Domain Containing 2E (JMJD2E); Lysine-specific demethylase 4E (Homo sapiens), B2RXH2; JMJD2E catalytic domain, FDH-coupled NADH fluorescence (FDH is formaldehyde dehydrogenase); Potency, µM (doses to about 57.1 µM), without a hit: at the top dose activity change, negative = inhibition, hits mostly inhibitors; 230,000 tested, 1.6% active; AID 2147, 2009; active means well fitted inhibition curve with a large enough effect, not every such curve was filed as active; inconclusive means small, poorly fitted or top-dose-only effect, or another doubt; inactive means no such curve, though single readings can be large or run the other way;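 further: potency means the concentration at half of the fitted maximal effect; 0% = wells with enzyme and -100% = buffer wells without enzyme; nearly all actives have a fitted effect of over 50% in size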
Target sequence (B2RXH2 1-337 limits assumed): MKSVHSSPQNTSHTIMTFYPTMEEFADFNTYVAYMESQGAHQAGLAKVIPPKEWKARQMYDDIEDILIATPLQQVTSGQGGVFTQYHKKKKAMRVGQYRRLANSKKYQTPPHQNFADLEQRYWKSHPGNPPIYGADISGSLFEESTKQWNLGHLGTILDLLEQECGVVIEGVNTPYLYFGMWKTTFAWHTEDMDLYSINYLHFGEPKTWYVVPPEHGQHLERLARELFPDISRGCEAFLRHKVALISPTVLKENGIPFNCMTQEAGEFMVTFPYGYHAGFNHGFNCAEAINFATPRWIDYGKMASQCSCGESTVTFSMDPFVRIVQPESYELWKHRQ
* hit, by the source's call; i = inactive; ? = inconclusive; . = no result shown; ! = a repeat was not active; [ ] = dose if it differs, or a comment. Only some compounds are listed: those with a hit (about 5.3% of all), similar ones and a draw of the others. Unless noted, the call rests on the fitted dose curve; in most records, active means well fitted curve in the direction sought with a large enough effect; inconclusive means small, poorly fitted or top-dose-only effect, or another doubt; inactive means no such curve, though single readings can be large; an effect the other way counts as inactive or inconclusive. Unless noted, on the % scale 0 is the no-effect control and ±100 the full control effect.

SMILES	Tau fibril FP	Sfp PPTase inh	FBPA coupling cs	Tau fluor counter	Tau fibril ThT	KDM4E inh
Oc1csc(Cc2nc(-c3ccc(-c4ccccc4)cc3)cs2)n1	4.6%	-3.5%	0.3	-28.8%	?	4.4%
Nc1nnc(-c2ccco2)s1	-1.3%	5.01µM*	-3.7	-9.1%	-6.4%	-29.4%
COc1ccccc1NC(=O)CSC1=Nc2ccccc2C2=NC(Cc3ccccc3)C(=O)N12 (centres undefined)	3.3%	.	.	-12.4%	-11.6%	.
Cc1ccc(C(=O)N2c3ccc(C)cc3C(C)(c3ccccc3)CC2(C)C)cc1 (centres undefined)	-11.3%	.	.	-17.6%	?	.
CC(C)S(=O)(=O)C1=NSC2=NC(=O)/C(=C\c3ccc(-c4ccccc4)o3)C(=N)N21	-0.4%	-0.9%	14.9	-17.5%	?	0.7%
COc1ccc(NC(=O)CCl)cn1	?	?	-39.8*	-21.9%	.	?
CC1=C(C(=O)Nc2ccccc2Br)C2(CCC(C)CC2)OC1=O (centres undefined)	0.8%	.	.	-8.5%	-5.3%	.
CCOc1ccc(S(=O)(=O)NNS(=O)(=O)c2ccc(C)cc2C)cc1	.	79.4µM*	0.2	.	.	.
CC1(C)OC1COc1c2ccoc2cc2oc(=O)ccc12 (centres undefined)	11.6%	9.5%	-0.7	-11.3%	-7.3%	31.6µM*
CCOC(=O)c1c(NC(=O)CSc2c[nH]c3ccccc23)sc2c1CCCC2	0.8%	8.4%	-13.7	-5.0%	3.0%	-4.6%
Cc1cccc(C)c1N1CCN(S(=O)(=O)c2ccccc2)CC1	-4.6%	-3.9%	0.4	-5.6%	3.9%	-4.5%
Cc1ccc(-c2cc(C(=O)Nc3ccc(S(=O)(=O)Nc4nccs4)cc3)c3ccccc3n2)c(C)c1	?	20µM*	-1.4	?	-13.5%	0.5%
O=C(C[n+]1ccc(Cc2ccccc2)cc1)Nc1ccc([N+](=O)[O-])cc1Cl	2.0%	11.1%	3.6	-11.2%	-17.1%	2.0%
C[C@@H](c1ccccc1)N1C(=O)[C@H]2[C@@H]3[C@H](O)[C@H](O)CC(=O)[C@H]3CC[C@H]2C1=O	3.1%[11.6 µM]	24.5%	0.6	-2.9%[11.6 µM]	-5.6%[11.5 µM]	.
CCN(C(=O)c1coc(=O)c(Br)c1)c1ccc2c(c1)OCO2	?	44.7µM*	-42.4*	?	22.4µM*	?
COc1cccc(C(=O)CN2CCN(S(=O)(=O)c3ccc(Cl)cc3)CC2)c1	-3.3%	.	.	-8.8%	-5.3%	.
CCN=C1S/C(=C\c2ccc(-c3cccc(C(=O)O)c3)o2)C(=O)N1CC	1.6%	20µM*	4.5	2.0%	1.0%	-19.3%
Cc1cc(C)c(NC(=O)C2CCN(c3nn4c(=O)cc(C)nc4s3)CC2)c(C)c1	-8.9%	.	.	-2.3%	-11.9%	.
COc1ccc(-c2ccccc2C2C3C=CCCC3(C)C(=O)N2Cc2ccccc2)cc1 (centres undefined)	.	-28.7%	1.2	.	.	.
COc1cccc(C2C=C(c3ccc(C)cc3)Nc3c(C(=O)Nc4ccc(F)cc4)cnn32)c1OC (centres undefined)	-11.1%	.	.	?	?	.
CCCCc1nc2ccn(CC(=O)N(C)C)c(=O)c2n1Cc1ccc(-c2ccccc2-c2nn[nH]n2)cc1	3.5%	50.1µM*	7.6	3.7%	4.5%	.
O=S(=O)(Nc1cccc(-c2ccc(N3CCCCC3)nn2)c1)c1ccc(Cl)s1	-2.2%	.	.	-27.9%	-2.9%	.
CCC(C)C(NC(=O)OC(C)(C)C)C(=O)NC1COC2CC(n3cc(C)c(=O)[nH]c3=O)OC12 (centres undefined)	.	11.0%	1.0	.	.	.
COc1ccc2c(c1)-c1nc(NC(=O)c3ccco3)sc1CC2	-13.9%	-11.4%	-6.2	?	?	?
COc1cc2c(cc1NC(=O)Nc1ccccc1)oc1ccccc12	-7.9%	20.6%	-5.1	7.08µM*[quencher]	1.9%	?
SMILES	Tau fibril FP	Sfp PPTase inh	FBPA coupling cs	Tau fluor counter	Tau fibril ThT	KDM4E inh
COCCCn1c(SCC(=O)Nc2ccc(OC)cc2)nc2c(sc3ccccc32)c1=O	0.3%	.	.	-12.0%	-9.1%	.
CC(=O)N1N=C(c2ccccc2)CC1c1ccc(F)cc1 (centres undefined)	.	12.7%	1.2	.	.	.
CCOC(=O)c1c(NC(=O)c2ccco2)sc2c1CCCC2	1.7%	15.5%	2.4	-6.9%	-6.6%	?
COC(=O)C/C=C/[C@@H](C)[C@H](NC(=O)OCC(Cl)(Cl)Cl)c1ccc2ccccc2c1	-7.4%	-11.5%	-1.0	-7.3%	1.9%	-0.3%
COCCCNC(=O)C(=O)NCC(c1ccc2c(c1)OCO2)N1CCOCC1 (centres undefined)	-7.7%	.	.	-1.6%	4.6%	.
COc1cc(/C=N/N=C2/C(=O)Nc3ccccc32)cc(OC)c1O	?	-18.2%	-1.1	?	11.2µM*	-9.8%
CC(=O)/C(N=Nc1ccc2c(c1)OCCO2)=C(\C)O	-0.2%	1.1%	1.5	-13.8%	10µM*	4.0%
S=C1NC2=C(CCC/C2=C\c2ccccc2)C(c2ccccc2)N1 (centres undefined)	-9.0%	22.4µM*	1.9	-2.3%	?	-11.5%
O=NCc1ccc([N+](=O)[O-])o1	.	8.2%	.	.	.	.
CN1CCN(CCCNC(=O)c2ccc(/C=C3/Sc4ccccc4N(Cc4cccc(Cl)c4)C3=O)cc2)CC1	-2.8%	50.1µM*	-0.3	-19.6%	-6.7%	?
Clc1ccc(-c2nc3cnccn3c2Nc2ccc3c(c2)OCO3)cc1	?	-5.6%	0.8	14.1µM*[quencher]	?	-8.0%
c1ccc(CNc2ncnc3sc4c(c23)CCC4)nc1	-1.4%	5.1%	1.9	-9.6%	-13.0%	10.8%
Cc1cc(-c2csc(NCc3ccccc3)n2)c(C)n1C	-14.3%	?	-8.4	?	?	28.2µM*
Cc1cccc(NC(=O)C2C3C=CC(C4CC34)C2C(=O)O)c1 (centres undefined)	-15.1%	50.1µM*	-0.1	-5.4%	-12.8%	-0.2%
Cc1[nH][nH]c(=O)c1C(c1ccc(-c2ccc(C(=O)O)cc2)o1)c1c(C)[nH][nH]c1=O	?	-88.1%	-62.7*	-15.3%	11.2µM*	?
